Compounds without any hit were thinned out: in the full panel of roughly 79,000, 15% have a hit. Values without a mark were called inactive. The source made the active and inactive calls. Rule as the data show it: active = growth inhibition above about 70%; inactive = the rest.
Test: NCI Yeast Anticancer Drug Screen. Data for the rad50 strain (AID 155);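 also: 0% = growth of vehicle-only cultures of the same strain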
Conditions: S. cerevisiae rad50 strain growth inhibition; at 50.0 µM; hits give high values
Summary of the method: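 Genetically altered yeast (DNA repair pathway); compound treatment; growth inhibition vs vehicle ctrl.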

Compound | growth inhibition
CCNC(CCCC1CCCCC1)C(=O)O (stereo not given) | -0.9%
O=C(Nc1ccc(Cl)cc1)Nc1nnc2nc(C3(c4nc5nnc(NC(=O)Nc6ccc(Cl)cc6)n5[nH]c4=O)CCCC3=O)c(=O)[nH]n12 | -23.3%
C=C(Br)CN1CCC2(c3ccccc3)C(=O)C([Se]c3ccccc3)CCC12 (stereo not given) | -5.45%
O=C(NCCCCNCCCNC(=O)c1ccc([N+](=O)[O-])cc1)c1ccc([N+](=O)[O-])cc1 | -5.5%
CCCCN=C(C)CC(=O)CC(=O)c1ccccc1 | 30.3%
CCc1cccc(C)c1NC(=O)CCc1nnc2s/c(=C\c3cccc4ccccc34)c(=O)n12 | 25.6%
COC(=O)C(C(=O)C(=O)Nc1ccc(C)cc1)c1nc2ccc([N+](=O)[O-])cc2[nH]c1=O (stereo not given) | 16.9%
CCCCCCC(=O)/C=C/c1ccccc1OC | 9.15%
Clc1ccc(OCCBr)cc1 | 39.2%
NC(CCC(=O)NC(CSCNC(=O)Nc1ccc(Cl)cc1)C(=O)NCC(=O)O)C(=O)O (stereo not given) | -5.15%
C=C1N(C)c2ccccc2C1(C)C | 22.7%
CCCCC1(N=[N+]=[N-])C(=O)c2cccc3c2N(CCC3)C1=O (stereo not given) | 48.8%
COC(=O)c1ccc(OC(=O)Nc2cccc(C(C)=O)c2)cc1 | 14.2%
CCCCCNC(=S)NNC(N)=O | 4.2%
c1ccc2c(c1)ccc1c2c[n+](CCCCCCCC[n+]2cc3c4ccccc4ccc3c3ccccc32)c2ccccc12 | 88.4% (active)
CN(C)/N=N/c1nc2c(c(=O)n(C)c(=O)n2C)n1C | -2.25%
CC1(C)OC2COC(CNS(C)(=O)=O)C2O1 (stereo not given) | 12.2%
O=c1c2nn3c(=O)n(-c4ccccc4)c(=O)c3nn2c(=O)n1-c1ccccc1 | -33%
O=C(COc1ccc(Cl)c(Cl)c1)Nc1ccc(C(=O)CCl)cc1 | 6%
CSc1ncc(Br)c(Sc2nccn2C)n1 | 11.4%

Compound | growth inhibition
N#CCCCN1CCOCC1 | 0.8%
CCOC(=O)NNC(=O)C1CSC(c2ccccc2)N1C(C)=O (stereo not given) | -52.5%
Cc1ccc(S(=O)(=O)ON2C(=O)c3cccc4cc([N+](=O)[O-])cc(c34)C2=O)cc1 | 35.1%
COc1ccccc1-n1nnc2c(N)nc(N)nc21 | 7.05%
N[C@@H](C[C@H]1CCC(=O)[C@@H]2O[C@H]12)C(=O)O | -1.5%
Cc1c(O)c2ccc3ccccc3c2oc1=O | 5.4%
Cc1cccc(C(=O)c2ccccc2)c1C(=O)O | 10.7%
Fc1cccc(Cl)c1CSc1n[nH]c(C(F)(F)F)n1 | -4.65%
O=C(c1ccccc1)N1C(=S)N=C(Nc2ccccc2)C1=Nc1ccccc1 | -15.8%
COc1ccc(C2(C(OC)OC)NC(=O)N(Cc3ccccc3)C2=O)cc1 (stereo not given) | 2.7%
CC(C)(CCc1nc2ccccc2[nH]1)C(=O)O | -18.1%
Nc1ccc(NC(=S)Nc2ccccc2)cc1 | -2.35%
COc1ccc(/C=C2\N=C(c3cc(OC)c(OC)c(OC)c3)OC2=O)cc1 | 20.2%
CC(C)(C)OC(=O)C(C1NC(C(=O)O)C(C)(C)S1)N1C(=O)c2ccccc2C1=O (stereo not given) | -29.8%
O=C(N/N=C/c1ccccc1[O-])c1ccccc1O.O=C(N/N=C/c1ccccc1[O-])c1ccccc1O.[Fe+2] | 6.45%
Cc1ccc(NCC(=O)N2CC(=O)Nc3ccccc32)cc1 | -28.6%
O=C(Oc1c(Cl)cc([N+](=O)[O-])cc1[N+](=O)[O-])Sc1ccccc1 | 99.4% (active)
COC(=O)c1ccccc1OC(C)=O | 9.8%
O=[N+]([O-])c1cc(Br)c(F)cc1F | -22.2%
COc1cc(C(=O)Nc2cccc3ccccc23)c(Br)c(OC)c1OC | 19.3%

From PubChem BioAssay (NCI)
